Results reported in PubChem BioAssay AID1626 (SRMLSC, 2009).
Among all 220,000 compounds or so, about 2,000 (0.91%) were called active. Inconclusive results (about 2%) are left out. Rule as the data show it: inconclusive = inhibition above about 80% without an active follow-up result; inactive = below that; test concentration not stated here. Not all results are given here. Entries with a potency or affinity are not part of this list.

Experiment: M. tuberculosis H37Rv growth inhibitors, H37Rv strain (AID 1626);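 also: bacteria incubated seven days before Alamar blue readout; 0% = bacteria only wells and 100% = bacteria with antibiotic wells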
Settings: hits give high values, concentration not given here

Row | Compound | inhibition
1 | Nc1nc(Cn2nnc(-c3ccccc3Cl)n2)nc(N2CCOCC2)n1 | -0.22% (inactive)
2 | COc1ccc(Cl)cc1C(=O)NNC(=O)CCNC(C)=O | -6.02% (inactive)
3 | Cc1ccc(C(=O)/C=C2/NC(=O)CS2)cc1 | -4.36% (inactive)
4 | O=C1CS/C(=C/C(=O)c2ccccc2)N1 | -2.65% (inactive)
5 | COC(=O)CN1C(=S)N(c2ccc(OC)cc2)C(=O)/C1=C/c1cccs1 | 4.42% (inactive)
6 | c1ccc(Cc2nnc(N3CCOCC3)c3ccccc23)cc1 | -4.25% (inactive)
7 | CN(C)S(=O)(=O)c1cc(C(=O)NCc2ccccc2)c(Cl)cc1Cl | -5.51% (inactive)
8 | COc1ccc(CCN(C)C(=O)c2ccc(S(=O)(=O)NCc3ccco3)cc2)cc1OC | 2.54% (inactive)
9 | CC1=C2C3OC(=O)C(C)[C@@H]3CC[C@](C)(O)C2C2C3C4C5(C12)[C@H]1OC(=O)[C@@H](C)C1CC[C@]4(C)O[C@]5(C)[C@@H]3O (some centres not stated) | 17.2% (inactive)
10 | Nc1ccc(-c2nc3ccc(N)cc3s2)cc1 | -3.52% (inactive)
11 | Cc1nc2cc3sc(C)nc3cc2s1 | -1.33% (inactive)
12 | CCc1ccccc1NC(=O)CSC1=C(C#N)C(c2ccc3c(c2)OCO3)C2=C(CCCC2=O)N1 (configuration not stated) | 4.73% (inactive)
13 | CCN(CC)CCNc1nc2cc(OC)c(OC)cc2c2nc(-c3ccccc3)nn12 | 75% (inactive)
14 | CCN(CC)CCCNc1nc2cc(OC)c(OC)cc2c2nc(-c3cccnc3)nn12 | 7.65% (inactive)
15 | CC(C)C(NS(=O)(=O)c1cccs1)C(=O)N(C)Cc1ccccc1 (configuration not stated) | -0.19% (inactive)
16 | Cc1cc(NC(=O)CSc2nnc(C3CC3)n2N)c([N+](=O)[O-])cc1C | -1.15% (inactive)
17 | CCCCCCCn1c2c(c(=N)c3c1CCC3)CCCC2 | 13.8% (inactive)
18 | CCCCCCCn1c2c(c(=N)c3ccccc31)CCC2 | 9.19% (inactive)
19 | CCCCCn1c2c(c(=N)c3ccccc31)CCC2 | 7.75% (inactive)
20 | CCCCCCCCCn1c2c(c(=N)c3c1CCC3)CCC2 | 56.5% (inactive)
21 | CCCCCCn1c2c(c(=N)c3c1CCC3)CCC2 | 1.15% (inactive)
22 | CCCCn1c2c(c(=N)c3c1CCC3)CCC2 | -7.84% (inactive)
23 | COC(=O)Cc1c(O)ccn(C2CC2)c1=O | -1.41% (inactive)
24 | CC(C)C(NS(=O)(=O)c1cccs1)C(=O)NCc1ccccc1Cl (configuration not stated) | -0.44% (inactive)
25 | Cn1c(SCC(=O)N2CCCc3ccccc32)nnc1-c1cccs1 | 11.9% (inactive)

Row | Compound | inhibition
26 | COc1cc(NC(=O)c2ccc(Cl)cc2)c(OC)cc1NC(=O)CN1CCOCC1 | -0.92% (inactive)
27 | COc1cc(NC(=O)c2ccccc2)c(OC)cc1NC(=O)CN1CCCCC1 | 25.5% (inactive)
28 | Cc1cc(NC(=O)c2cc(-c3ccccc3)on2)no1 | -3.83% (inactive)
29 | CCOC(=O)CC(=O)CSc1nc(C)cc(-c2cccnc2)c1C#N | 0.1% (inactive)
30 | CN(C)CCCNc1nc2sc3c(c2c(=O)n1CCc1ccccc1)CCCCC3 | 76.4% (inactive)
31 | CN(C)CCCn1c(=O)n(Cc2ccco2)c(=O)c2c3c(sc21)CCCCC3 | -6.11% (inactive)
32 | CCn1c(=O)n(CCc2ccccc2)c(=O)c2c3c(sc21)CCCC3 | 0.77% (inactive)
33 | O=c1c2c3c(sc2nc(NCCO)n1CCc1ccccc1)CCCCC3 | 5.74% (inactive)
34 | CC1=C(C(=O)Nc2ccccc2)C(c2ccccn2)n2nc(CCCO)nc2N1 (configuration not stated) | 2.92% (inactive)
35 | Cn1c(Sc2ccc(C(F)(F)F)cc2[N+](=O)[O-])nnc1-c1ccccc1 | 0.5% (inactive)
36 | CCc1ccc(CNCc2cccs2)cc1 | -12.3% (inactive)
37 | CCc1nc(NCCc2ccccn2)c2nnn(Cc3ccccc3F)c2n1 | 7.39% (inactive)
38 | CCN1CCN(CCCNC(=O)c2ccc(/C=C3/Sc4ccccc4N(Cc4ccccc4F)C3=O)cc2)CC1 | 1.17% (inactive)
39 | CN1CCN(CCCNC(=O)c2ccc(/C=C3\Sc4ccccc4N(Cc4ccccc4F)C3=O)cc2)CC1 | 33.6% (inactive)
40 | NC(N)=NS(=O)(=O)c1ccc(NC(=S)NC(=O)/C=C/c2cccs2)cc1 | 3.44% (inactive)
41 | c1cc(-c2ccncc2)ccn1 | 2.83% (inactive)
42 | CCOC(=O)c1c(-c2ccncc2)csc1N | 9.94% (inactive)
43 | O=C(NC(=S)Nc1ccccc1[N+](=O)[O-])c1ccccc1Cl | -1.52% (inactive)
44 | O=C(Nc1ccccc1)OCCCc1ccccc1 | 5.86% (inactive)
45 | COc1ccc(C2C=C(C34CC5CC(CC(C5)C3)C4)NC(=S)N2)cc1 (configuration not stated) | 1.23% (inactive)
46 | COC(=O)c1sc2cnccc2c1N | -1.77% (inactive)
47 | COC(=O)c1sc2ccccc2c1N | 2.95% (inactive)
48 | COC(=O)CSc1nc(-c2cccs2)ccc1C#N | -2.21% (inactive)
49 | COC(=O)CSc1[nH]c(=O)cc(C)c1C#N | -7.37% (inactive)
50 | COC(=O)CSc1nc2cc(C)ccc2cc1C#N | -2.11% (inactive)

Row | Compound | inhibition
51 | COC(=O)CSc1nc(C)cc(C)c1C#N | -8.05% (inactive)
52 | COc1cc(SC)ccc1C(=O)OCC(=O)NC1CC1 | 2.29% (inactive)
53 | CCOC(=O)CSc1snnc1C | -2.01% (inactive)
54 | CN(c1ccccc1)S(=O)(=O)c1cccc(Cl)c1Cl | -4.92% (inactive)
55 | c1ccc(-c2ccnc3nc(N4CCN(c5ccccc5)CC4)nn23)cc1 | 6.16% (inactive)
56 | c1ccc(Oc2ccc(-c3ccnc4nc(N5CCN(c6ccccc6)CC5)nn34)cc2)cc1 | 20.8% (inactive)
57 | CNC(=S)NNC(=O)c1sccc1OCc1ccc(Cl)cc1Cl | -2.33% (inactive)
58 | N#CC1CCN(c2ncccc2[N+](=O)[O-])CC1 | -9.15% (inactive)
59 | COc1ccc(OC)c(-c2cc(C3CCN(c4ncccc4[N+](=O)[O-])CC3)[nH]n2)c1 | -8.76% (inactive)
60 | Cc1nnc(SCc2nc3ccccc3c(=O)n2-c2ccccc2Cl)n1N | 2.11% (inactive)
61 | Cc1cccc(C)c1NC(=O)c1c(C)nn(-c2ccccc2)c1Cl | -2.35% (inactive)
62 | O=C(O)CSc1ccnc2cc(Cl)ccc12 | 3.22% (inactive)
63 | CCN(CC)C(=O)Oc1ccnc2cc(Cl)ccc12 | 2.84% (inactive)
64 | O=C(COc1ccccc1Cl)Nc1ccc2c(c1)OCCO2 | 5.61% (inactive)
65 | COC(=O)c1ccccc1NC(=O)c1cc(C2CC2)on1 | 4.32% (inactive)
66 | CCc1ccccc1NC(=O)c1cc(C2CC2)on1 | 8.45% (inactive)
67 | COc1ccc(-c2csc(N3C(=O)C4C5c6ccccc6C(c6ccccc65)C4C3=O)n2)cc1 (configuration not stated) | 49% (inactive)
68 | CCc1c(C#N)c(SCCC(=O)Nc2ccc(F)cc2)nc2c1C(=O)CC(C)(C)C2 | 6.22% (inactive)
69 | O=C(NC1CC1)c1cc2c(F)cccc2s1 | -6.42% (inactive)
70 | O=C(c1c(F)cccc1F)N1CCCC1 | -1.31% (inactive)
71 | COc1ccc(C(=O)OC(C(=O)c2ccc(C)cc2)c2ccccc2)cc1 (configuration not stated) | 9.22% (inactive)
72 | C/C(=N/NC(=O)c1cc(-c2ccc(Cl)s2)[nH]n1)c1ccco1 | 40.6% (inactive)
73 | CC1(C)CC(=O)C=C(c2cccc3c2oc2ccccc23)C1 | 8.8% (inactive)
74 | COC(=O)[C@@H]1C[C@H]1[C@@H](NS(=O)(=O)c1ccccc1)c1ccccc1 | -5.22% (inactive)
75 | C/C(=N\N=C(/N)SC1CC(=O)N(c2ccccc2)C1=O)c1cccs1 (configuration not stated) | 3.4% (inactive)

Row | Compound | inhibition
76 | C/C(=N\N=C(/N)SC1CC(=O)N(c2ccc(Cl)cc2)C1=O)c1cccs1 (configuration not stated) | 64.5% (inactive)
77 | COC(=O)CNC(=O)COC(=O)/C=C/c1ccc2ccccc2n1 | 61.8% (inactive)
78 | CN(C(=O)COC(=O)/C=C/c1ccc2ccccc2n1)C1CCS(=O)(=O)C1 (configuration not stated) | 14.9% (inactive)
79 | CC(O)/C=C/c1ccc2ccccc2n1 (configuration not stated) | 10.2% (inactive)
80 | O=C(O)/C=C/c1ccc2ccccc2n1 | -1.78% (inactive)
81 | COc1cc(NC(=O)C2CC(=O)NC3=C2C(=O)CCC3)cc(OC)c1 (configuration not stated) | -7.6% (inactive)
82 | CC(=O)O[C@]1(c2ccccc2)CCN(C)[C@H]2CCCC[C@@H]21 | -5.42% (inactive)
83 | Cc1ccc(Cn2nnc3c(=O)n(CC(=O)c4ccccc4)cnc32)cc1 | 4.84% (inactive)
84 | CC(=O)N1C(=O)N(C)C2C1N(C)C(=O)N2C(C)=O (configuration not stated) | -8.79% (inactive)
85 | C=CCOC(=O)C1=C(C)NC(=S)C(C#N)(CC=C)C1c1ccccc1Cl (configuration not stated) | -0.05% (inactive)
86 | Cc1ccc(S(=O)(=O)/N=C(\N)Nc2nc(C)c3ccccc3n2)cc1 | 9.4% (inactive)
87 | Cc1ccc2c(C)nc(N/C(N)=N/S(=O)(=O)c3ccc([N+](=O)[O-])cc3)nc2c1 | 13% (inactive)
88 | CCCOc1ccc(N2C(=O)CC(SC(=N)N3N=C(c4ccccc4)CC3c3ccccc3)C2=O)cc1 (configuration not stated) | 75.6% (inactive)
89 | CCN(CC)S(=O)(=O)c1ccc(NC(=O)C(C)N(c2ccccc2)S(C)(=O)=O)cc1 (configuration not stated) | -1.18% (inactive)
90 | COc1ccc(-c2nnc(SCC(=O)NCC3CCCO3)n2C)cc1 (configuration not stated) | -4.37% (inactive)
91 | CCc1ccc2nc(-c3cccc(C)c3)nc(SCC(=O)NCC3CCCO3)c2c1 (configuration not stated) | -13% (inactive)
92 | COc1ccc(-c2nnc3ccc(SCC(=O)NCC4CCCO4)nn23)cc1 (configuration not stated) | -3.46% (inactive)
93 | Cc1cccc(-c2nsc(SCC(=O)Nc3cc(C)on3)n2)c1 | 70.6% (inactive)
94 | Cc1cc(NS(=O)(=O)c2ccccc2)n(-c2ccccc2)n1 | -2.44% (inactive)
95 | CCC(=O)N1CCc2cc(S(=O)(=O)NCCC(=O)N3CCN(c4ccccn4)CC3)ccc21 | -5.78% (inactive)
96 | COc1cc(/C=N/NC(=O)COc2ccccc2[N+](=O)[O-])ccc1OC(=O)c1ccco1 | 4.21% (inactive)
97 | Cn1ccnc1SCC(=O)Nc1ccc(Oc2ccccc2)cc1 | 3.6% (inactive)
